p53 reactivation – qHTS assay for re-activators of p53 using a Luc reporter. H1299 p53-A138V BP100-luciferase reporter, luminescence, 24 h. Potency, µM (doses to about 92.2 µM), actives largely listed as activators. 320,000 tested, 0.063% active; note: nearly all actives have a fitted effect of over 45% in size
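p53-null H1299 cells stably carrying temperature-sensitive p53-A138V and a BP100-luciferase reporter were pinned with compounds (4-point, 1:5 series) and held 24 hrs at 37 deg C. Luminescence was read 10 min after detection reagent.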
Nrf2 block – Nrf2 qHTS screen for inhibitors | A549 ARE-Fluc reporter, luciferase luminescence, 18-24 h | Potency, µM (titrated, usually from 46 µM), usual class: inhibitors | 360,000 tested, 2.1% active | AID 504444, 2011; note: nearly all actives have a fitted effect of over 60% in size
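Quantitative HTS in A549 cells stably bearing an antioxidant response element-firefly luciferase construct. Inhibition of Nrf2-driven transcription was scored by luminescence after 18-24 h of compound exposure at 37 °C.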
miR-21 reporter – qHTS Assay for Modulators of miRNAs and/orActivators of miR-21; HeLa miR-21 FLuc reporter, luciferase, 48 h; Potency, µM (series often up to 38.3 µM), most hits filed as activators; 340,000 tested, under 10 active;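 note: miR-21 action dims this reporter so a rising signal means less miR-21 action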
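HeLa cells endogenously expressing miR-21, stably carrying CMV-driven firefly luciferase with a downstream miR-21 binding site, 2000 cells/well. Titrations up to approximately 40 uM, 48 hours; luciferase luminescence read.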
ClpP mod – qHTS Assay for Activators of ClpP | Potency, µM (series often up to 57.5 µM) | purified B. subtilis ClpP, FRET peptide cleavage, 20 min | 340,000 tested, 1.9% active | ATP-dependent Clp protease proteolytic subunit (Bacillus subtilis (strain 168)), P80244; active = well fitted falling curve with a large enough effect; inconclusive = small, poorly fitted or top-dose-only effect; inactive = no such curve, though single readings can be large or run the other way; note: the source files actives as falling curves though it sought activators and does not explain the sign; nearly all actives have a fitted effect of over 65% in size
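ClpP 10 microg/mL final, pH 8 Tris/KCl buffer with BSA, glycerol, Tween-20; compound pinned in; FRET-FV substrate; RT 20 min; Ex320/Em430; ΔFRET vs ADEP 5.8 microM, DMSO, no enzyme.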
Nrf2 ARE act – qHTS of Nrf2 Activators. AREc32 ARE-luciferase reporter (MCF7-derived line), luminescence, 24 h. Potency, µM (highest dose often 46.1 µM), most hits filed as activators. 410,000 tested, 0.31% active; note: nearly all actives have a fitted effect of over 65% in size
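AREc32 cells carrying an ARE-driven firefly luciferase, 1000 cells/well in OPTI-MEM with 5% FBS, dosed after overnight attachment and incubated 24 hr at 37 deg C. Steady-Glo luminescence read after 30 min at RT.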
A549 tox – Nrf2 qHTS screen for inhibitors: counterscreen for cytotoxicity | 390,000 tested, 0.16% active | AID 504648, 2011 | Potency, µM (titrated, usually from 46 µM), usual class: inhibitors | A549 ARE-Fluc cells, CellTiter-Fluor viability, 18-24 h
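A549 ARE-Fluc cells in 5% FBS OPTI-MEM, 5000 cells/well, rested 2 h then exposed to compounds in concentration-response for 18-24 h at 37 °C. Viability by CellTiter-Fluor fluorescence (Ex 405/Em 525) after 30 min; luciferase luminescence (BugLite, 15 min, RT) read afterwards.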
Each line names hits and unclear results; the compound was inactive in the other large screens; ! = not confirmed by another sample. Sampled rows, rich in hits. Any-hit rate of the full collection: about 3.7%. Unless noted, calls come from the whole dose curve; as a rule, active = well fitted curve in the direction sought with a large enough effect; inconclusive = small, poorly fitted or top-dose-only effect, or another doubt; inactive = no such curve, though single readings can be large; an effect the other way counts as inactive or inconclusive.

Nc1nc(-c2ccccc2)[nH]c(=O)c1N	ClpP mod 28µM
CCOC(=O)c1[nH]c2ccc(OCC)cc2c1NC(=O)CN1CCN(c2ccccc2)CC1	p53 reactivation inconclusive, ClpP mod inconclusive (no result: Nrf2 block)
Cc1ccc(CCNC(=O)c2cc3c(s2)-c2ccccc2OC3)cc1	Nrf2 block 18µM, A549 tox inconclusive (no result: p53 reactivation)
CC(C)(C)c1ccc(/C=N/NC(=O)Cc2c[nH]c3ccccc23)cc1	Nrf2 block 25.9µM, A549 tox inconclusive
CN1C(=O)c2ccc(C(=O)NCc3ccccn3)cc2C1=O	none
O=C(NCCc1ccccc1)c1ccc(NC(=O)C2CCCCC2)cc1	none (no result: p53 reactivation, miR-21 reporter)
CCC(C)(CCN1CCOCC1)N(Cc1cc2ccccc2n(C)c1=O)C(=O)C1CCCCC1 (stereo not given)	none (no result: p53 reactivation, miR-21 reporter, ClpP mod, Nrf2 ARE act)
CCc1ccc(NC(=O)C(Cc2ccccc2)NS(=O)(=O)c2ccc3c(c2)c(=O)n(C)c(=O)n3C)cc1 (stereo not given)	A549 tox inconclusive (no result: p53 reactivation)
COc1cc2ncnc(NCc3ccccc3C)c2cc1OC	none (no result: Nrf2 block)
CCCNC(=O)C1(C)CCN1C(=O)Cc1ccc(C(C)C)cc1 (stereo not given)	none (no result: p53 reactivation, Nrf2 block, miR-21 reporter, A549 tox)
COc1cccc(C2c3c(ncn(-c4ccccc4-c4ccccc4)c3=N)Oc3ccc4ccccc4c32)c1 (stereo not given)	none (no result: p53 reactivation, miR-21 reporter, ClpP mod, Nrf2 ARE act)
CCN1CCN(CC(=O)Nc2c(OC)cccc2OC)CC1	ClpP mod 22µM
Cc1ccc2c(Cl)cc(Cl)c(OCC(=O)Nc3cc(S(=O)(=O)N(C)C)ccc3C)c2n1	Nrf2 block 15µM (no result: ClpP mod)
O=c1nc2c(-c3ccccc3F)n[nH]n2c2ccccc12	Nrf2 block inconclusive, ClpP mod 28µM, Nrf2 ARE act inconclusive
O=C(CSc1nc2ccccc2nc1Cc1ccc(Cl)cc1)NCCc1ccccc1	none (no result: p53 reactivation, Nrf2 block)
Cc1ccc(S(=O)(=O)N2CCN(c3ncnc4scc(-c5ccc(F)cc5)c34)CC2)cc1	Nrf2 block inconclusive (no result: miR-21 reporter, ClpP mod)
Cc1nn(Cc2ccc(F)cc2)c2sc(C(=O)Nc3ccc(N4CCOCC4)cc3N3CCOCC3)cc12	Nrf2 block 15µM
CCOC(=O)c1c(-c2cccs2)csc1NC(=O)CC(C)C	none
COc1ccc(-c2ccccc2)cc1NCc1ccccc1C	p53 reactivation inconclusive, ClpP mod 13µM
Cc1ccc(C(=O)NNC(=S)NC(=O)c2ccccc2)cc1	Nrf2 block 16.4µM, A549 tox inconclusive (no result: p53 reactivation, miR-21 reporter)
COc1ccc(NC(=O)C2CCCN(S(=O)(=O)c3ccc4c(c3)CCCN4C(C)=O)C2)cc1Cl (stereo not given)	Nrf2 block 16µM
Cc1ccc(NC(=O)CN2CCN(S(=O)(=O)c3cccs3)CC2)cc1S(=O)(=O)N(C)C	ClpP mod 32µM
CC(=O)N1CCCc2cc(S(=O)(=O)N3CCCC(C(=O)NCc4ccccc4)C3)ccc21 (stereo not given)	p53 reactivation inconclusive, Nrf2 block inconclusive, miR-21 reporter inconclusive
COC(=O)C1=CN(C2CC2)C=C(C(=O)OC)C1c1ccc(C(F)(F)F)cc1	none (no result: ClpP mod)
Cc1ccc2oc(C(=O)Nc3sc4c(c3C(=O)NCc3ccccc3)CCCC4)cc(=O)c2c1	none (no result: p53 reactivation)
COc1ccc(-c2ccc3oc(-c4ccc(OC)cc4)c(-c4ccc(OC)cc4)c3c2)cc1	none (no result: p53 reactivation, miR-21 reporter)
O=C(Nc1ccc(F)c(Cl)c1)C1CCN(S(=O)(=O)c2ccc3c(c2)CCCN3C(=O)C2CCC2)CC1	none (no result: p53 reactivation, Nrf2 block)
O=C(Cn1c(C(F)(F)F)nc2ccccc21)c1ccccc1	Nrf2 block 21µM
CC1CCc2c(nc3ncnn3c2N2CCN(c3ccccc3F)CC2)C1 (stereo not given)	none
Fc1ccc(Sc2cc(Cl)c(-c3ccccc3)nn2)cc1	ClpP mod 28µM (no result: Nrf2 block)
C=CCOC(=O)Nc1c(C(=O)OC)[nH]c2ccc(Cl)cc12	ClpP mod 32µM (no result: Nrf2 block)
CCC(C(=O)NCCC(C)C)n1ccc2cc(S(=O)(=O)N3CCCCC3)ccc21 (stereo not given)	Nrf2 block 13µM
Fc1ccc(-c2nc(Nc3ccc(F)c(Cl)c3)nc3c2COc2ccccc2-3)cc1	Nrf2 block inconclusive (no result: p53 reactivation)
COc1ccc(/C=C2/CSC/C(=C/c3ccc(OC)c(OC)c3)C2=O)cc1OC	Nrf2 block 5.17µM, A549 tox inconclusive (no result: p53 reactivation, miR-21 reporter)
Cc1noc2ncnc(N3CCN(c4ccc(F)cc4)CC3)c12	Nrf2 block 7.31µM
Cc1ccc(C(=O)NNC(=S)NC(=O)c2ccc(Cl)cc2Cl)cc1	Nrf2 block 20.6µM
CCS(=O)(=O)c1ccc2oc(Nc3ccc(C(C)C)cc3)nc2c1	Nrf2 block inconclusive, ClpP mod 32µM
COc1ccc(S(=O)(=O)N2CCCC(C(=O)Nc3cccnc3)C2)cc1Cl (stereo not given)	Nrf2 block 16µM
COc1ccc(S(=O)(=O)N2CCC(Oc3ccc(-n4cnnn4)cc3)CC2)cc1OC	Nrf2 block inconclusive (no result: p53 reactivation)
Cc1ccc(C(=O)CSC2=C(C#N)C(c3ccco3)C3=C(CC(C)(C)CC3=O)N2)cc1 (stereo not given)	Nrf2 block 16µM, A549 tox inconclusive
O=C(NC(=S)N(Cc1ccccc1)Cc1ccccc1)c1ccccc1F	Nrf2 block 12µM
CCCCn1c(N)c(N(CC(C)C)C(=O)CSCc2c(C)noc2C)c(=O)[nH]c1=O	ClpP mod 28µM (no result: miR-21 reporter)
CCN1CCN(C(c2ccc(SC)cc2)c2c(O)cc(C)n(CCOC)c2=O)CC1 (stereo not given)	none (no result: p53 reactivation, Nrf2 block)
COc1cc(C2C3=C(COC3=O)Oc3cc4c(cc32)OCO4)cc(OC)c1O (stereo not given)	none (no result: p53 reactivation, miR-21 reporter)
C[N+](C)(CCCCCI)c1ccc(/C=C/c2nc3ccccc3s2)cc1	none (no result: p53 reactivation, Nrf2 block, miR-21 reporter, Nrf2 ARE act, A549 tox)
COc1ccc(OC)c2c1CCC2=O	ClpP mod 32µM
CC(C)(C)CC(C)(C)N=C1Nc2ccc(Cl)cc2NC12C[C@H]1CCC(=O)N3CC[C@@H](C2)[C@@H]13 (stereo not given in full)	none (no result: p53 reactivation, Nrf2 block, miR-21 reporter, Nrf2 ARE act, A549 tox)
CCCn1c(=O)c(C(=O)NNS(=O)(=O)c2ccc(C)cc2)c(O)c2ccccc21	Nrf2 block inconclusive
O=C(NC1CCCC1)c1sc(=S)n2c1[nH]c(=O)c1ccccc12	p53 reactivation inconclusive, Nrf2 block 16µM, A549 tox inconclusive
NS(=O)(=O)c1ccc(N/N=C/c2cn(-c3ccccc3)nc2-c2ccccc2)c([N+](=O)[O-])c1	Nrf2 block 23µM, A549 tox 21µM
COc1ccccc1C(=O)NC(=O)Nc1ccc(-n2nc(C(F)(F)F)cc2C(F)(F)F)cc1	Nrf2 block inconclusive (no result: p53 reactivation)
Cc1[nH]n2c(=O)c3c(nc2c1-c1ccc(Cl)cc1)CCC3	Nrf2 block inconclusive, ClpP mod 25µM
COc1ccc(N2CCN(C(c3ccccc3OC)c3nnnn3C3CCCC3)CC2)cc1 (stereo not given)	none (no result: Nrf2 block)
CC(NC(=O)CN1CCN(Cc2cccc(F)c2)CC1)c1ccccc1 (stereo not given)	none (no result: p53 reactivation)
O=C(COc1ccc(Cl)cc1)Nc1ccc(Cc2ccncc2)cc1	ClpP mod 7.1µM

High-throughput results deposited in PubChem by National Center for Advancing Translational Sciences (NCATS).
